From PubChem BioAssay (NCI)
About 83,000 compounds went through this panel and 20% of them were active in at least one assay; those are over-represented in the sample as a whole.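 Plates (96-well) were seeded with cells, treated with compound at one concentration, and incubated for 48 hours before percent growth was determined.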 Unmarked numbers belong to inactive results. Calls of active or inactive are those of the source. How the source made its calls: active means growth percent below 10; inactive means the rest.

tested on: COLO 205 colon; experiment: NCI-60 one-dose screen, 48 h (100 = growth as untreated, 0 = no growth, -100 = all killed); settings: 10 µM unless noted

Q: How did the growth turn out when Oc1c(I)cc(-c2nc3ccccc3s2)cc1CN(Cc1ccccn1)Cc1ccccn1 was run?
A: 14.3%

Q: With Cc1ncc(C(=O)Nc2ccc(CN3CCN(C)CC3)c(C(F)(F)F)c2)cc1C#Cc1cnc(N)c2ccncc12 as the compound, how does the growth read?
A: -84.1% (active)

Q: Which growth does the source give for O=C1/C(=C/c2ccc(C(F)(F)F)cc2)COc2ccc(O)c(O)c21 here?
A: 12.3%

Q: With O=C1N[C@@H]2[C@@H](O)[C@@H](O)[C@H](O)C[C@H]2c2cc3c(c(O)c21)OCCO3 as the compound, how does the growth read?
A: -49% (active)

tested on: DU-145 prostate; experiment: as above; settings: 10 µM unless noted

Q: CCCCCSB(SCCCCC)c1ccccc1 was tested. Which growth did it give?
A: 108%

Q: With c1ccc(CNc2ccc3nc(CCC4CCCCC4)[nH]c3c2)cc1 as the compound, how does the growth read?
A: 80.1%

Q: How did the growth turn out when S=c1ssnc1-c1cccs1 was run?
A: 123%

Q: For O=C(/C=C/c1ccc(Br)cc1)c1ccc(-n2cc(CN3CCN(c4cc5c(cc4F)c(=O)c(C(=O)O)cn5C4CC4)CC3)nn2)cc1, which growth is on record?
A: 78.9%

Q: How did the growth turn out when COc1ccc(Cc2cnc(NC(=O)c3sc4ccccc4c3Cl)s2)cc1 was run?
A: 25%

Q: N#C/C(=C\c1ccc(Cl)cc1Cl)C(=O)Nc1ncc(Cc2ccc(Cl)c(Cl)c2)s1 was tested. Which growth did it give?
A: 99.3%

Q: With N#Cc1c(-c2cccc([N+](=O)[O-])c2)cc(-c2ccc(Nc3nc(Nc4ccc(F)cc4)nc(Nc4ccc(F)cc4)n3)cc2)nc1N as the compound, how does the growth read?
A: 154%

Q: How did the growth turn out when O=C(CCCCCCN1CC(=O)N2[C@@H](c3ccc(Cl)cc3)c3[nH]c4ccccc4c3C[C@H]2C1=O)NO was run?
A: 73.4%

Q: Which growth does the source give for CCCCCCCCn1ccc2cc(NC(=O)Cn3cc(CN4CCC(C)CC4)nn3)ccc21 here?
A: 42.3%

Q: CCCC(O)Cn1ncc(C(=O)OCC)c1NC(=O)NCc1cccc(F)c1 (centres undefined) was tested. Which growth did it give?
A: 99.4%

Q: COc1cc2c3c(c1O)-c1ccccc1[C@@H]1OC(=O)N(CC2)[C@H]31 was tested. Which growth did it give?
A: 120%

Q: With C/C(=C(/c1ccc(Cl)cc1)c1ccc(OCCCN(C)C)cc1)c1ccc(Cl)cc1 as the compound, how does the growth read?
A: 95.5%

Q: For Cc1cc(C(=O)Nc2cc(Nc3ncccc3-c3ncnc4nc[nH]c34)ccc2F)cc(C(F)(F)F)c1, which growth is on record?
A: 74.8%

Q: CCOC(=O)NN1CC(O)=C(c2nc(-c3ccc(Br)cc3)cs2)C1=N was tested. Which growth did it give?
A: 105%

Q: Which growth does the source give for O=C1C(Cl)=C(NCCN2CCOCC2)C(=O)c2ncccc21 here?
A: -88.5% (active)

Q: How did the growth turn out when O=C(Nc1ccc(F)cc1)Nc1ccccc1CNc1nc(Nc2ccc(OCCN3CCCC3)cc2)ncc1Cl was run?
A: 47%

Q: How did the growth turn out when C[C@H]1[C@H](C)CC[C@]2(C(=O)O)CC[C@]3(C)C(=CC[C@@H]4[C@@]5(C)C[C@@H](Cc6cn([C@@H]7O[C@H](CO)[C@@H](O)[C@H](O)[C@H]7O)nn6)[C@H](O)C(C)(C)[C@@H]5CC[C@]43C)[C@H]12 was run?
A: 105%

Q: COC(=O)c1ccc2c(c1)c1c(C)c3ccncc3c(C)c1n2C was tested. Which growth did it give?
A: 22.7%

Q: COc1cc(C(=O)c2c(-c3ccccc3)oc3c(OC)cccc23)cc(OC)c1O was tested. Which growth did it give?
A: 23%

Q: Which growth does the source give for C=C1C(=O)O[C@H]2[C@H]1CC/C(CNC(=O)c1cc3ccccc3[nH]1)=C\CC[C@@]1(C)O[C@@H]21 here?
A: -87.7% (active)

Q: With O=P(O)(O)OCC1OC(n2cnc3c(NCc4ccccc4)ncnc32)C(O)C1O (centres undefined) as the compound, how does the growth read?
A: -50.3% (active)

Q: CCN(CC)CCCNCc1cc(-c2ccccc2)nc2cc(Cl)ccc12 was tested. Which growth did it give?
A: 78.3%

Q: How did the growth turn out when COc1cc2nc(Nc3cccc(F)c3)nc(Nc3cc(C)[nH]n3)c2cc1OC was run?
A: -94.7% [20 µM] (active)

Q: For CCC/C(=N\NC(N)=O)C(OC)OC, which growth is on record?
A: 96.2%

Q: For O=C1c2cc3c(cc2-c2c1c1ccc(Cl)cc1c(=O)n2C[C@H](O)CO)OCO3, which growth is on record?
A: 3.78% (active)

Q: CCSC1=CC(=O)c2ccccc2C1=O was tested. Which growth did it give?
A: 95.1%

Q: With COc1cc(-c2nc3occn3c2-c2ccnc(NCCCNS(=O)(=O)c3ccccc3)n2)ccc1F as the compound, how does the growth read?
A: 52.5%

Q: For COC1=CC(c2ccc[nH]2)=N/C1=C\c1[nH]c(C)c(CC(=O)OCc2ccccc2)c1C, which growth is on record?
A: 20.8%

Q: How did the growth turn out when O=C(CSc1nnc2sc(Nc3cccc(Cl)c3)nn12)c1ccc(F)cc1 was run?
A: 104%

Q: How did the growth turn out when COc1ccc(C2=Nc3c(N)ncnc3NC(c3cccc(Nc4ccnc5cc(C(F)(F)F)ccc45)c3)C2)cc1 (centres undefined) was run?
A: 80.2%

Q: For Nc1c(C(=O)Nc2cccc3ncccc23)sc2nc3c(cc12)C(=O)CCC3, which growth is on record?
A: 69.9%

Q: For C#CCn1cnc2c(Nc3cccc(NC(=O)CCl)c3)ncnc21, which growth is on record?
A: 43.6%

Q: COc1cc2oc(-c3cccc(NC(=O)c4ccc5c(c4)OCO5)c3)cc(=O)c2c(OC)c1OC was tested. Which growth did it give?
A: 52.9%

Q: For CCOC(=O)CSc1nc2sc3c(c2c(=O)n1-c1ccc([N+](=O)[O-])cc1)CCCCC3, which growth is on record?
A: 63.5%

Q: For Cn1cc(-c2nn3cc(-c4ccccc4)nc3s2)c2ccccc21, which growth is on record?
A: 99.2%

Q: How did the growth turn out when C=C1C(=O)O[C@H]2[C@H]1CC/C(COC(=O)NCCCCCCCCNC(=O)OC/C1=C/CC[C@@]3(C)O[C@H]3[C@H]3OC(=O)C(=C)[C@@H]3CC1)=C\CC[C@@]1(C)O[C@@H]21 was run?
A: -92.1% (active)

Q: Oc1c(I)cc(-c2nc3ccccc3s2)cc1CN(Cc1ccccn1)Cc1ccccn1 was tested. Which growth did it give?
A: 28.1%

Q: For Cc1ncc(C(=O)Nc2ccc(CN3CCN(C)CC3)c(C(F)(F)F)c2)cc1C#Cc1cnc(N)c2ccncc12, which growth is on record?
A: -50.5% (active)

Q: For O=C1/C(=C/c2ccc(C(F)(F)F)cc2)COc2ccc(O)c(O)c21, which growth is on record?
A: 16.1%

Q: Which growth does the source give for O=C1N[C@@H]2[C@@H](O)[C@@H](O)[C@H](O)C[C@H]2c2cc3c(c(O)c21)OCCO3 here?
A: -2.39% (active)
